These results are taken from PubChem BioAssay (EPA / NIEHS).

Active and inactive are the calls of the source. How the source made its calls: active means hit-call score of the fitted dose curve at least 0.9, where 1 is the maximum; inactive means score below 0.9.

The nature of the assay: APR_HepG2_p53Act_1hr: Apredica 1-hour HepG2 Assay for p53 Activation (AID 2282671). The settings on record: high-content imaging, actives raise or lower the signal. Here is the method:
APR_HepG2_1hr is a cell-based, multiplexed-readout assay that uses HepG2, a human liver cell line, with measurements taken at 1 hour after chemical dosing in a 384-well plate.APR_HepG2_p53Act_1hr is one of 10 assay component(s) measured or calculated from the APR_HepG2_1hr assay. It is designed to make measurements of dna content, a form of viability reporter, as detected with fluorescence intensity signals by HCS Fluorescent Imaging technology.Data from the assay component APR_HepG2_p53Act_1hr was analyzed into 1 assay endpoint. This assay endpoint, APR_HepG2_p53Act_1hr, was analyzed with bidirectional fitting relative to DMSO as the negative control and baseline of activity. Using a type of viability reporter, measures of protein for gain or loss-of-signal activity can be used to understand the signaling at the pathway-level as they relate to the gene TP53. Furthermore, this assay endpoint can be referred to as a primary readout, because this assay has produced multiple assay endpoints where this one serves a signaling function. To generalize the intended target to other relatable targets, this assay endpoint is annotated to the dna binding intended target family, where the subfamily is tumor suppressor.
Cells were treated with dimethyl sulfoxide (DMSO) as a solvent control at a final concentration of 0.5% v/v or with compounds in DMSO with a resulting final DMSO concentration of 0.5% v/v. Compound treatment was done at concentrations of 0.39, 0.78, 1.56, 3.12, 6.24, 12.5, 25, 50, 100, and 200 uM in duplicate on each plate. Cells were treated with compounds for 1, 24, or 72 hr. Carbonyl […] m-chloro-phenylhydrazone (CCCP) and taxol were used as positive controls for mitochondrial function and cytoskeletal stability, respectively; DMSO served as the negative control for this experiment. Cells were fixed by the direct addition of 50 uL formaldehyde in Hank's Balanced Salt Solution (HBSS) to a final concentration of 3.7%. After incubation in the fixation medium for 30 min at room temperature (293-298 K), cells were rinsed twice with HBSS and treated with cell permeabilization buffer (16 uL of 0.5% Triton X-100) for 10 min at room temperature (293-298 K) before labeling. For mitochondrial membrane potential and mitochondrial measurements, pre-fixed cells were incubated with 50 uL of MitoTracker Red CMXRos (Invitrogen) at a concentration of 250 nM for 30 min before fixation. In the remaining cases, post-fixed cells were labeled by incubation with a multiplexed mixture of primary antibodies in HBSS for 60 min at room temperature (293-298 K) to detect immunoreactivity of c-Jun (1:500), phospho-histone H3 (1:100), phospho-histone H2A.x (1:200), p53 (1:400), alpha-tubulin (1:200) and Hoechst 33342 (2 ug/mL). Cells were labeled for multiplexed imaging on two separate plates: a) Hoechst 33342, MitoTracker Red, phospho-histone H3, and alpha-tubulin, and b) Hoechst 33342, phospho-histone H2A.x, and c-Jun. A final rinse with HBSS (50 uL) was performed before analysis. The primary and secondary antibodies for the proteins were phospho-histone H3 (rabbit anti-phospho-histone H3 and FITC-donkey anti-rabbit IgG), phospho-histone H2A.x (mouse anti-phospho-histone H2A.x and FITC-donkey anti-mouse IgG), c-Jun (rabbit anti-phospho-c-Jun and Cy3-donkey anti-rabbit IgG), p53 (sheep anti-p53 and Cy5-donkey anti-sheep IgG), alpha-tubulin (mouse anti-alpha-tubulin and Cy5-donkey anti-mouse IgG). These antibodies are available as the CellCiphr HepG2 assay kit (Millipore).Digital images of each well were captured using a Cellomics ArrayScan VTI (Thermo Scientific Cellomics) (0.8 NA objective, 0.63x optical coupler, and XF-93 filter set) at 20x magnification. The images were acquired using the autofocus feature of the ArrayScan instrument, which entails the following steps. First, the camera focuses on channel 1 (Hoechst 33342), where nuclei are identified. Second, a Z offset of 1 um is used for capturing mitochondria (MitoTracker Red). […]
As to `Cc1nn(-c2cc(NS(C)(=O)=O)c(Cl)cc2Cl)c(=O)n1C(F)F`, the molecule was classed as inactive.
Still for that read-out and setting: the entry for `C#CCC1=C(C)C(OC(=O)C2C(C=C(C)C)C2(C)C)CC1=O` (stereo not given) is “inactive”.
As for `CC[C@H](C)[C@H]1O[C@]2(C=C[C@@H]1C)C[C@@H]1C[C@@H](C/C=C(\C)[C@@H](O[C@H]3C[C@H](OC)[C@@H](O[C@H]4C[C@H](OC)[C@@H](NC)[C@H](C)O4)[C@H](C)O3)[C@@H](C)/C=C/C=C3\CO[C@@H]4[C@H](O)C(C)=C[C@@H](C(=O)O1)[C@]34O)O2`, the AC50 was 26.8 µM (active).
With `S=C1NCCN1`, the molecule was called inactive.
Same read-out and setting: the entry for `CCOP(=S)(OCC)OC(Cl)C(Cl)(Cl)Cl` (stereo not given) is “inactive”; for `CCC(=O)Nc1ccc(Cl)c(Cl)c1` it is “inactive”.
Same read-out and setting: under `CCc1cccc(C)c1N(C(=O)CCl)C(C)COC` (stereo not given) stands “inactive”; under `CN1COCN(Cc2cnc(Cl)s2)C1=N[N+](=O)[O-]`, “inactive”.
In the case of `CNC(=O)ON=C(SC)C(=O)N(C)C`, the molecule was called inactive.
Still for that read-out and setting: under `CSc1nnc(C(C)(C)C)c(=O)n1N` stands “inactive”.
Same read-out and setting: the entry for `CCC(=NOC/C=C/Cl)C1=C(O)CC(C2CCOCC2)CC1=O` (stereo not given) is “inactive”.
Still for that read-out and setting: the entry for `CNC(=O)ON=C(C)SC` is “inactive”.
For the molecule `CC(COc1ccc(Oc2ccccc2)cc1)Oc1ccccn1` (stereo not given), the molecule was classed as inactive.
`CNC(=O)Oc1cccc2c1OC(C)(C)O2`: the outcome was inactive.
The same measure, in the same setting: the entry for `CC1=NNC(=O)N(/N=C/c2cccnc2)C1` is “inactive”.
On the same count and under the same terms, under `O=c1ccc(=O)[nH][nH]1` stands “inactive”; under `CCOP(=S)(OCC)Oc1ccc2c(C)c(Cl)c(=O)oc2c1`, “inactive”; under `CCOC(=O)COc1cc(-c2nn(C)c(OC(F)F)c2Cl)c(F)cc1Cl`, “inactive”.
On the same count and under the same terms, under `CC(C)=CC1C(C(=O)OCN2C(=O)C3=C(CCCC3)C2=O)C1(C)C` (stereo not given) stands “inactive”.
On to `COP(=O)(NC(C)=O)SC` (stereo not given), for which the molecule was called inactive.
Same read-out and setting: the entry for `N#CSCSC#N` is “inactive”; for `CCNc1nc(Cl)nc(NC(C)(C)C#N)n1` it is “inactive”.
The same measure, in the same setting: the entry for `CC(Oc1cccc(Cl)c1)C(=O)O` (stereo not given) is “inactive”; for `Cc1cc(C2CC2)nc(Nc2ccccc2)n1` it is “inactive”; for `CC1(C(=O)Nc2ccc(O)c(Cl)c2Cl)CCCCC1` it is “inactive”.
In the case of `CCCCSP(=O)(SCCCC)SCCCC`, the call was inactive.
Same read-out and setting: under `CCOC(=O)CC(SP(=O)(OC)OC)C(=O)OCC` (stereo not given) stands “inactive”; under `CCCCOC(=O)[C@@H](C)Oc1ccc(Oc2ccc(C#N)cc2F)cc1`, “inactive”.
For `COc1cc(OC)nc(Sc2cccc(Cl)c2C(=O)O)n1`, the call was inactive.
Same read-out and setting: under `Nc1nc(N)nc(NC2CC2)n1` stands “inactive”.
Still for that read-out and setting: the entry for `CCCSP(=O)(OCC)Oc1ccc(Br)cc1Cl` (stereo not given) is “inactive”.
Same read-out and setting: under `CCCOCC(=Nc1ccc(Cl)cc1C(F)(F)F)n1ccnc1` stands “inactive”; under `CCCCN(CC)c1c([N+](=O)[O-])cc(C(F)(F)F)cc1[N+](=O)[O-]`, “inactive”; under `CSc1nc(NC(C)C)nc(NC(C)C)n1`, “inactive”.
Regarding `CCOP(=S)(OCC)Oc1ccc([N+](=O)[O-])cc1`, the result was inactive.
Same read-out and setting: under `CC(C)N(C(=O)SCC(Cl)=C(Cl)Cl)C(C)C` stands “inactive”.
The same measure, in the same setting: the entry for `CCOP(=S)(Oc1cnc(C(C)(C)C)nc1)OC(C)C` (stereo not given) is “inactive”; for `FC(F)C(F)(F)OCC(Cn1cncn1)c1ccc(Cl)cc1Cl` (stereo not given) it is “inactive”; for `COc1ccc(C(=CC(=O)N2CCOCC2)c2ccc(Cl)cc2)cc1OC` it is “inactive”.
Same read-out and setting: under `CC(=NC#N)N(C)Cc1ccc(Cl)nc1` stands “inactive”.

The AC50 is the concentration giving half of the maximal activity seen.
